“And” between values parts separate entries of the source, which are not always exact repeats. Identical values can stand only once. Records with an inconclusive call do not appear. The source made the active and inactive calls.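 The calls were made as follows, unless noted: active = thallium flux through the channel raised or lowered by more than 3 SD from vehicle-only wells, actives on both sides; inactive = the rest.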
How the values were obtained:
[1] = compounds altering circadian rhythm period length – cell-based, LOPAC library, luminescence reporter (AID 2774; call rule not given here;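 also: values are relative to mean of DMSO wells on each plate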); conditions: circadian reporter cells, at 7 µM, actives lie on both sides
[2] = P. berghei load reduction in hepatocytes – cell-based, HepG2, luciferase luminescence, HepG2 viability, primary screen (AID 624349; in the data active = parasite load remaining mostly below about 12%, no sharp cut-off; inactive = mostly above about 10%;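 also: 100% = mean of DMSO negative control wells on the same plate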); conditions: P. berghei liver stage in HepG2, luciferase luminescence, concentration not given here; parasite load remaining: stronger effect = lower value; viability: measured here: HepG2 viability without parasites
[3] = system: Hepatitis C virus NS3 helicase; test: blockers of NS3h binding to ssDNA – biochemical, fluorescence polarization, LOPAC1280 library, primary screen (AID 687035; in the data active = inhibition above about 37%); conditions: Purified HCV NS3 helicase, Cy5-dT15 ssDNA binding fluorescence polarization; stronger effect = higher value; concentration not given here
[4] = compounds altering Cy5-DNA-NS3h complex signal – biochemical, LOPAC1280, artefact control for HCV NS3 helicase inhibitor project (AID 687037; call rule not given here); conditions: Cy5-DNA-NS3h complex fluorescence interference counterscreen
[5] = signal quenchers or enhancers, Cy5 substrate/SSB – biochemical, NIH Clinical Collection, E. coli SSB, artefact control for HCV NS3 helicase inhibitor project (AID 743268; call rule not given here); conditions: Cy5-oligo bound E. coli SSB, fluorescence interference
[6] = system: Hepatitis C virus NS3 helicase; test: blockers of NS3h binding to DNA – biochemical, fluorescence polarization, NIH Clinical Collection, primary screen (AID 743270; call rule not given here); conditions: NS3 helicase binding to Cy5-dT15 DNA, stronger effect = higher value, concentration not given here
[7] = target: Single-stranded DNA-binding protein (Escherichia coli (strain K12)) (UniProt P0AGE0); test: SSB-ssDNA binding inhibitors – biochemical, fluorescence polarization, NIH Clinical Collection, counter-screen for HCV NS3 helicase inhibitor project (AID 743271; in the data active = inhibition above about 28%); conditions: E. coli SSB-DNA binding, stronger effect = higher value, concentration not given here
[8] = compounds distorting NS3 helicase fluorescence signal – biochemical, NIH Clinical Collection, artefact control for HCV NS3 helicase inhibitor project (AID 743272; call rule not given here;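 also: HCV NS3 helicase with a Cy5 labelled single stranded DNA probe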); conditions: fluorescence interference counterscreen, HCV NS3 helicase assay; stronger effect = lower value
[9] = system: Neuropilin-2 / VEGF-C interaction (human); test: small molecules blocking Neuropilin-2/VEGF-C interaction – biochemical, microplate binding format, z-score (AID 743281; call rule not given here); conditions: microplate NRP2/VEGF-C binding assay; stronger effect = lower value
[10] = modulation of C. elegans fzo-1 (AID 1259413; call rule not given here;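 also: fzo-1 mutant C. elegans worms in liquid wells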); conditions: C. elegans fzo-1 modulator screen, mean read-out; stronger effect = higher value
[11] = system: Aerobactin synthetase IucA (Klebsiella pneumoniae, hypervirulent); test: biochemical IucA inhibition screen of LOPAC library by absorbance (AID 1346212; call rule not given here;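 also: 100% = no compound wells and 0% = no enzyme wells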); conditions: IucA enzyme assay, absorbance (OD) readout; stronger effect = lower value;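 tested at 8 µM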
[12] = viability loss with induced miR-34 in A549 – imaging, A549 dox-inducible miR-34, nuclei and caspase counts, primary screen (AID 1347080;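 active = compounds whose cell count with miR-34 switched on is under 0.7 times the count with it off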); conditions: A549 miR-34 inducible, Hoechst nuclei count, 48 h
[13] = blockers of cellular phospholipid synthesis – cell-based, LOPAC library, screen 4, primary screen (AID 1347384; call rule not given here); conditions: animal cells, phospholipid biosynthesis inhibition screen; at 10 µM
[14] = galactose survival enhancers in mitochondrial complex I cybrids – cell-based, galactose medium, ATP luminescence, primary screen (AID 1645843;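 active = z-score of at least 1.8 in each of two replicates, scored against plate mean and spread of sample wells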;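 also: positive z means more ATP and so rescue of galactose-driven cybrid death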); conditions: complex I mutant cybrid cells, 72 h, stronger effect = higher value
[15] = system: F380Y; test: BK channel mutant inhibitors and activators – cell-based, U2OS BacMam, thallium flux, beta subunits, selectivity assay, profiling panel (AID 1259406); conditions: U2OS BacMam BK variants, at 30 µM;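 also: initial slope of Thallos dye fluorescence rise after thallium is added; log ratio against the mean of 0.3% DMSO vehicle wells on the same plate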
[16] = system: F380Y/beta1; test: as above; conditions: U2OS BacMam BK variants, at 30 µM
[17] = system: F380Y/beta2Delta; test: as above; conditions: U2OS BacMam BK variants, at 30 µM
[18] = system: F380Y/beta4; test: as above; conditions: U2OS BacMam BK variants, at 30 µM
[19] = target: Calcium-activated potassium channel subunit alpha-1 (Homo sapiens) + Leucine-rich repeat-containing protein 26 (Homo sapiens) (UniProt Q12791+Q2I0M4); test: as above; conditions: U2OS BacMam BK variants, F380Y/Slo1WT/gamma1, at 30 µM
Sequence of Calcium-activated potassium channel subunit alpha-1 (Homo sapiens) + Leucine-rich repeat-containing protein 26 (Homo sapiens) (Q2I0M4 whole entry, looked up, one chain of several): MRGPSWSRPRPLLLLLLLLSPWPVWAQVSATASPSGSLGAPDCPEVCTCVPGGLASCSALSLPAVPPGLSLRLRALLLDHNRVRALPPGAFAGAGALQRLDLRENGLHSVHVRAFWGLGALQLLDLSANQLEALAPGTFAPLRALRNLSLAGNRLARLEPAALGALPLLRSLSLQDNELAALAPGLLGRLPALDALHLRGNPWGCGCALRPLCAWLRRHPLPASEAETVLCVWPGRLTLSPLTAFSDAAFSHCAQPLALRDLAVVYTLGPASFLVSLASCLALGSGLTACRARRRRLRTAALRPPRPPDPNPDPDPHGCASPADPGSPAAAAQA

[20] = system: R275C; test: as above; conditions: U2OS BacMam BK variants, at 30 µM
[21] = system: R275C/beta1; test: as above; conditions: U2OS BacMam BK variants, at 30 µM
[22] = system: R275C/beta2Delta; test: as above; conditions: U2OS BacMam BK variants, at 30 µM
[23] = system: R275C/beta4; test: as above; conditions: U2OS BacMam BK variants, at 30 µM
[24] = system: R275C/Slo1WT/beta2; test: as above; conditions: U2OS BacMam BK variants, at 30 µM
[25] = viability loss in pontine glioma line – cell-based, SU-DIPG-XVII, MIPE5.0, CellTiter-Glo, qHTS, dose response (AID 1347060; cut-off not given, nearly all actives have AC50 up to about 26 µM); conditions: CellTiter-Glo ATP luminescence
[26] = viability loss in pontine glioma line – cell-based, SU-DIPG-XIII, MIPE4.0, CellTiter-Glo, qHTS, dose response (AID 1347061; cut-off not given, nearly all actives have AC50 up to about 37 µM;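 also: cells exposed to compound for 48 hours before readout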); conditions: CellTiter-Glo ATP luminescence
[27] = viability loss in pontine glioma line – cell-based, JHH-DIPG-1, MIPE4.0, CellTiter-Glo, qHTS, dose response (AID 1347062; cut-off not given, nearly all actives have AC50 up to about 27 µM); conditions: JHH-DIPG-1 viability, CellTiter-Glo ATP luminescence
[28] = viability loss in pontine glioma line – cell-based, SU-DIPG-IV, MIPE4.0, CellTiter-Glo, qHTS, dose response (AID 1347063; cut-off not given, nearly all actives have AC50 up to about 30 µM;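 also: compound exposure lasted 48 hours before the viability readout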); conditions: CellTiter-Glo ATP luminescence
[29] = viability loss in pontine glioma line – cell-based, SU-DIPG-XIII, MIPE5.0, CellTiter-Glo, qHTS, dose response (AID 1347064; cut-off not given, nearly all actives have AC50 up to about 23 µM); conditions: CellTiter-Glo ATP luminescence
[30] = growth inhibition of DIPG cells – cell-based, MIPE4.0 library, CellTiter-Glo luminescence, qHTS (AID 1347066; cut-off not given, nearly all actives have AC50 up to about 30 µM;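 also: cells exposed to compound for 48 hours before readout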); conditions: SU-DIPG-VI viability, CellTiter-Glo ATP luminescence
[31] = growth inhibition of DIPG cells – cell-based, MIPE5.0 library, qHTS (AID 1347068; cut-off not given, nearly all actives have IC50 up to about 30 µM); conditions: SU-DIPG-XXV viability
[32] = MELAS cybrid and Rieske KO viability enhancers – cell-based, MELAS cybrids, Rieske KO mouse fibroblasts, CellTiter-Glo, primary screen (AID 1508586;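 active = mean z-score across replicates of 1.96 or higher in either the MELAS or the Rieske mutant cell line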;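 also: z relative to plate mean and SD of compound and empty wells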); conditions: low glucose
[33] = measured here: relative caspase fold change +Dox/-Dox
[34] = measured here: total cells with miR-34 induction, stronger effect = lower value
[35] = measured here: total cells without miR-34 induction
[36] = MELAS cybrid survival, CellTiter-Glo 48 h, stronger effect = higher value
[37] = Rieske KO mouse fibroblast survival, CellTiter-Glo 72 h

COC(=O)N1CCN(C(=O)Cc2ccc(Cl)c(Cl)c2)C(CN2CCCC2)C1 (centres undefined)
10100 and 8750: cell count [12, 34]
75.4%: viability [2]
10500 and 9910: cell count [12, 35]
1.01 and 1.9: fold change [12, 33]
inactive: period change [1] -0.045 h | parasite load remaining [2] 76.7% | inhibition [3] -4% | fluorescence ratio (interference) [4] 1 | fluorescence ratio [5] 1.05 | inhibition [6] 4.36% | inhibition [7] 2.21% | fluorescence ratio [8] 1.03 | z-score [9] 1.19 | mean signal [10] 274 | remaining activity [11] 101% | fold change ([12]; stronger effect = lower value) 0.961 | fold change ([12]; stronger effect = lower value, cell number ratio, induced over uninduced) 0.883 | outcome [13] | z-score [14] -0.09 and 0.285 | log fold change Tl+ flux [15] 0.0797 | log fold change Tl+ flux [16] 0.0396 | log fold change Tl+ flux [17] 0.0718 | log fold change Tl+ flux [18] 0.0372 | log fold change Tl+ flux [19] -0.0265 | log fold change Tl+ flux [20] -0.00833 | log fold change Tl+ flux [21] 0.0475 | log fold change Tl+ flux [22] 0.0511 | log fold change Tl+ flux [23] 0.0175 | log fold change Tl+ flux [24] 0.0529

Cc1nnc2n1-c1ccc(Cl)cc1C(c1ccccc1)=NC2
1.21: fold change [12, 33]
8940: cell count [12, 35]
inactive: parasite load remaining [2] 139% | fluorescence ratio [5] 1.03 | inhibition [6] -4.36% | inhibition [7] -1.64% | fluorescence ratio [8] 0.99 | z-score [9] -0.124 | mean signal [10] 234 | fold change ([12]; stronger effect = lower value) 1.01 | z-score [14] 0.965 | log fold change Tl+ flux [15] -0.0314 | log fold change Tl+ flux [16] -0.00299 | log fold change Tl+ flux [17] -0.00534 | log fold change Tl+ flux [18] -0.0542 | log fold change Tl+ flux [19] -0.0153 | log fold change Tl+ flux [20] 0.0519 | log fold change Tl+ flux [21] 0.00402 | log fold change Tl+ flux [22] 0.0255 | log fold change Tl+ flux [23] 0.0351 | log fold change Tl+ flux [24] -0.00622
72.1%: viability [2]
9000: cell count [12, 34]

CC[C@@H](C(N)=O)N1CCCC1=O
10400 and 11900: cell count [12, 35]
0.204 and -0.0344: z-score [32, 37]
inactive: parasite load remaining [2] 91.8% and 41.8% | inhibition [3] -4% | fluorescence ratio (interference) [4] 1 | fluorescence ratio [5] 1.01 | inhibition [6] 7.52% | inhibition [7] 9.91% | fluorescence ratio [8] 1.02 | z-score [9] -0.78 | mean signal [10] 234 | outcome [25] | outcome [26] | outcome [27] | outcome [28] | outcome [29] | outcome [30] | outcome [31] | fold change ([12]; stronger effect = lower value) 1.08 and 0.876 | outcome [13] | z-score [32, 36] -0.985 and 0.498 | z-score [14] 0.685 and 0.535 | log fold change Tl+ flux [15] -0.0178 | log fold change Tl+ flux [16] -0.022 | log fold change Tl+ flux [17] -0.0158 | log fold change Tl+ flux [18] 0.0243 | log fold change Tl+ flux [19] -0.0482 | log fold change Tl+ flux [20] 0.037 | log fold change Tl+ flux [21] -0.0285 | log fold change Tl+ flux [22] -0.00577 | log fold change Tl+ flux [23] -0.0209 | log fold change Tl+ flux [24] -0.0311
70% and 106%: viability [2]
11300 and 10400: cell count [12, 34]
1.59 and 0.289: fold change [12, 33]

C[C@]12CC[C@H](O)CC1=CC[C@@H]1[C@@H]2CC[C@@]2(C)[C@H]1CC[C@]2(C)O
inactive: parasite load remaining [2] 67.4% | fluorescence ratio [5] 1.04 | inhibition [6] -1.19% | inhibition [7] -4.72% | fluorescence ratio [8] 1.02 | log fold change Tl+ flux [15] 0.0283 | log fold change Tl+ flux [16] 0.0442 | log fold change Tl+ flux [17] 0.0164 | log fold change Tl+ flux [18] 0.0285 | log fold change Tl+ flux [19] 0.0157 | log fold change Tl+ flux [20] 0.0183 | log fold change Tl+ flux [21] 0.0261 | log fold change Tl+ flux [22] -0.00697 | log fold change Tl+ flux [23] -0.00925 | log fold change Tl+ flux [24] 0.057
70.8%: viability [2]

C[C@]12CC[C@H]3[C@@H](CCC4=CC(=O)CC[C@@H]43)[C@@H]1CC[C@@H]2O
8170: cell count [12, 34]
inactive: parasite load remaining [2] 113% and 109% | fluorescence ratio [5] 1 | inhibition [6] -4.36% | inhibition [7] -0.87% | fluorescence ratio [8] 0.98 | fold change ([12]; stronger effect = lower value) 0.927 | z-score [32, 36] 0.634 | log fold change Tl+ flux [15] 0.0331 | log fold change Tl+ flux [16] 0.000378 | log fold change Tl+ flux [17] 0.0141 | log fold change Tl+ flux [18] 0.0107 | log fold change Tl+ flux [19] 0.0229 | log fold change Tl+ flux [20] -0.0315 | log fold change Tl+ flux [21] 0.00735 | log fold change Tl+ flux [22] -0.0135 | log fold change Tl+ flux [23] -0.0252 | log fold change Tl+ flux [24] -0.0416
73.7% and 87.5%: viability [2]
8800: cell count [12, 35]
1.32: fold change [12, 33]
0.271: z-score [32, 37]

CN1CC[C@@]23CCCC[C@@H]2[C@@H]1Cc1ccc(O)cc13
inactive: parasite load remaining [2] 97.8% | fluorescence ratio [5] 0.99 | inhibition [6] -1.98% | inhibition [7] -3.18% | fluorescence ratio [8] 0.91 | z-score [9] -0.569 | mean signal [10] 229 | log fold change Tl+ flux [15] 0.0229 | log fold change Tl+ flux [17] 0.00585 | log fold change Tl+ flux [19] 0.0222 | log fold change Tl+ flux [20] 0.00894 | log fold change Tl+ flux [21] 0.0266 | log fold change Tl+ flux [22] 0.00635
68.2%: viability [2]

— PubChem BioAssay
